Where “and” joins values, the source holds several entries; their conditions need not be identical. Equal values may be shown once.

This is an account of results in ChEMBL document CHEMBL1157539, “Thousands of chemical starting points for antimalarial lead identification” (Nature, 2010).

Common to all, as to format: functional
Assay [1] concerns Plasmodium falciparum. As to the kind of experiment: GSK_TCMDC: Inhibition of Plasmodium falciparum 3D7 in whole red blood cells, using parasite LDH activity as an index of growth. Test compounds present at 2uM.
Assay [2] deals with Plasmodium falciparum. Kind of assay: GSK_TCMDC: Inhibition of Plasmodium falciparum Dd2 in whole red blood cells, using parasite LDH activity as an index of growth. Test compounds present at 2uM.
Another assay deals with HepG2. As to the kind of experiment: GSK_TCMDC: Percent inhibition of human HepG2 cell line. Test compounds present at 10uM.

By Inhibition is commonly meant the change of the read-out against control, counted positive when it falls. As to `O=C(C=Cc1ccc(F)c(Br)c1)N1CCC(CN2CCC(c3c[nH]c4ccccc34)CC2)CC1`, the values for the Inhibition with Plasmodium falciparum [1], with Plasmodium falciparum [2] and in the assay with HepG2 were 100%, 9% and 39%, respectively.

As to `S=C(Nc1ccc2c(c1)OCCO2)NC1CCC(CN2CCC(c3c[nH]c4ccccc34)CC2)CC1` (configuration not stated), the Inhibition with Plasmodium falciparum [1] was 96% and 92%; in the assay with Plasmodium falciparum [2], 1% and 7%; with HepG2, 31% and 32%.

As for `COC(=O)/C=C/c1ccc(CC(C)NCC(O)c2cccc(C(F)(F)F)c2)cc1.Cl` (configuration not stated), the Inhibition in the assay on Plasmodium falciparum [1] amounted to 97%; in the assay with Plasmodium falciparum [2], 93%; in the assay on HepG2, 41%.

As for `CN(c1cc(NC(=O)c2ccc(F)cc2)ccn1)C1CCN(Cc2cccc(C#N)c2)CC1.O=C(O)C(F)(F)F`, the figures for the Inhibition in the assay with Plasmodium falciparum [1], in the assay with Plasmodium falciparum [2] and with HepG2 were 97%, 83% and 73%, respectively.

As to `COc1cccc(/C=C/C(=O)NC2CCC(CN3CCC(c4c[nH]c5ccccc45)CC3)CC2)c1` (configuration not stated), the Inhibition in the assay on Plasmodium falciparum [1] was 100% and 94%; with Plasmodium falciparum [2], 26% and 38%; in the assay on HepG2, 30% and 19%.

Regarding `Cc1ccc(CC(C)(C)NCC(O)c2cccc(C(F)(F)F)c2)cc1.O=C(O)/C=C/C(=O)O` (configuration not stated), the figures for the Inhibition with Plasmodium falciparum [1], in the assay on Plasmodium falciparum [2] and in the assay on HepG2 were 97%, 92% and 19%, respectively.

`O=C(Nc1ccc(CN2CCC(c3c[nH]c4ccc(O)cc34)CC2)cc1)c1ccc(-c2ccccc2)cc1`: the Inhibition with Plasmodium falciparum [1] was determined as 100%; in the assay on Plasmodium falciparum [2], 100%; with HepG2, 33%.

On to `C1=C(c2c[nH]c3ccccc23)CCN(Cc2ccccc2)C1`, for which the results for the Inhibition in the assay with Plasmodium falciparum [1], in the assay on Plasmodium falciparum [2] and in the assay on HepG2 were 91%, 80% and 22%, respectively.

With `COc1cccc(C(=O)C2CC2CN2CC=C(c3c[nH]c4cccc(Br)c34)CC2)c1` (configuration not stated), the Inhibition in the assay with Plasmodium falciparum [1] is on record as 96%; in the assay with Plasmodium falciparum [2] it was 85%; in the assay with HepG2, 22%.

As to `CNC(=O)c1ccc2[nH]cc(C3CCN(CC4CCN(C(=O)/C=C/c5ccc(Cl)c(Cl)c5)CC4)CC3)c2c1`, the Inhibition is recorded as 100% in the assay with Plasmodium falciparum [1], 88% in the assay on Plasmodium falciparum [2] and 3% with HepG2.

Consider `CC(Cc1ccc(NC(=O)[C@@H](C)NCCc2cccc(Cl)c2)cc1)NCCc1cccc(Cl)c1.Cl` (some centres not stated), for which the Inhibition in the assay on Plasmodium falciparum [1] was 99%; in the assay with Plasmodium falciparum [2] it was 54%; with HepG2, 99%.

On to `COc1cccc(C(=O)C2CC2CN2CC=C(c3c[nH]c4ccc(OC)nc34)CC2)c1` (configuration not stated), for which the Inhibition in the assay with Plasmodium falciparum [1] is on record as 94%; in the assay with Plasmodium falciparum [2], 89%; in the assay on HepG2, 8%.

With `Cc1nc2ccccc2n1C1CC2CCC(C1)N2Cc1nccn1-c1ccccc1.O=C(O)C(F)(F)F` (configuration not stated), the Inhibition in the assay with Plasmodium falciparum [1] stood at 94%; in the assay with Plasmodium falciparum [2], 96%; in the assay with HepG2 it was 0%.

For the compound `CCOC(C(=O)OCCN(C(C)C)C(C)C)(c1ccccc1)c1ccccc1`, the Inhibition in the assay with Plasmodium falciparum [1] worked out at 97%; in the assay with Plasmodium falciparum [2] it was 4%; with HepG2, 4%.

In the case of `Cc1[nH]c2ccccc2c1C1=CCN(CCCCC2(C)C(=O)Nc3cccc(F)c32)CC1` (configuration not stated), the Inhibition is 95% in the assay with Plasmodium falciparum [1], 90% in the assay with Plasmodium falciparum [2] and 9% in the assay on HepG2.

As for `COCC(=O)N(Cc1ccccc1-c1ccc(CNCCc2ccccc2)cc1)C1CCN(Cc2ccccc2)CC1.O=C(O)C(F)(F)F`, the Inhibition is 94% with Plasmodium falciparum [1], 86% with Plasmodium falciparum [2] and 39% in the assay with HepG2.

For the compound `CC(Cc1ccc(OCCCCOc2ccccc2)cc1)NCCCN1CCOCC1` (configuration not stated), the values for the Inhibition in the assay with Plasmodium falciparum [1], with Plasmodium falciparum [2] and in the assay on HepG2 were 98%, 78% and 98%, respectively.

Consider `COc1cccc(CN2CCC(CCOC(c3ccccc3)c3ccccc3)CC2)c1O`, for which the Inhibition with Plasmodium falciparum [1] is 97%; with Plasmodium falciparum [2] it was 99%; with HepG2, 33%.

`O=C(/C=C/c1ccc(Cl)c(Cl)c1)N1CCC(CN2C3CCC2CC(c2c[nH]c4ccccc24)C3)CC1` (configuration not stated): the Inhibition was determined as 100% with Plasmodium falciparum [1], 66% in the assay on Plasmodium falciparum [2] and 84% with HepG2.

As to `Cc1cc(N)nc2cc(CNCCc3ccccc3Br)ccc12.Cl`, the results for the Inhibition in the assay on Plasmodium falciparum [1], with Plasmodium falciparum [2] and with HepG2 were 100%, 93% and 47%, respectively.

Turning to `CN(C)CCCn1cc(C(=O)OC2CC3CCC(C2)N3C)c2cc(-c3ccccc3)ccc21.Cl` (configuration not stated), the Inhibition in the assay on Plasmodium falciparum [1] stood at 97%; with Plasmodium falciparum [2], 96%; in the assay with HepG2 it was 97%.

For the compound `Cc1ccc(CC(C)NCC(O)c2cccc(C(F)(F)F)c2)cc1.Cl` (configuration not stated), the Inhibition in the assay on Plasmodium falciparum [1] amounted to 99%; in the assay on Plasmodium falciparum [2], 97%; in the assay with HepG2, 6%.

For `CC[C@H]1C[N+]2([O-])CC[C@@H]1C[C@H]2[C@H](O)c1cc(-c2ccccc2)nc2ccc(OC)cc12`, the values for the Inhibition in the assay with Plasmodium falciparum [1], in the assay on Plasmodium falciparum [2] and in the assay with HepG2 were 99%, 97% and 0%, respectively.

For `COc1cc(NCCCNC(=O)c2cn(Cc3ccccc3)c3ccccc23)nc2ccccc12`, the results for the Inhibition in the assay with Plasmodium falciparum [1], in the assay on Plasmodium falciparum [2] and with HepG2 were 100%, 66% and 13%, respectively.

`COC(=O)c1ccc(CC(C)NCC(O)c2cccc(Br)c2)cc1` (configuration not stated): the results for the Inhibition in the assay with Plasmodium falciparum [1], with Plasmodium falciparum [2] and in the assay on HepG2 were 99%, 88% and 0%, respectively.

Regarding `O=C(/C=C/c1ccc(Cl)c(Cl)c1)NC1CCC(N2CCC(c3c[nH]c4ccc(O)cc34)CC2)CC1` (configuration not stated), the Inhibition in the assay with Plasmodium falciparum [1] came out at 97%; in the assay with Plasmodium falciparum [2], 16%; with HepG2, 10%.

`O=C(NC1CCC(CN2CCC(c3c[nH]c4ccccc34)CC2)CC1)c1cc(-c2cccc(Cl)c2)n(-c2ccc(Cl)cc2Cl)n1` (configuration not stated): the Inhibition was 81% with Plasmodium falciparum [1], 25% with Plasmodium falciparum [2] and 53% in the assay on HepG2.

With `COc1ccc2[nH]cc(C3CC4CCC(C3)N4CCC3CCN(C(=O)/C=C/c4ccc(Cl)c(Cl)c4)CC3)c2c1` (configuration not stated), the Inhibition with Plasmodium falciparum [1] was 100%; with Plasmodium falciparum [2], 80%; with HepG2, 38%.

For `Cc1cc(O)cc2c(C3CCN(CC4CCC(NC(=O)/C=C/c5ccccc5Cl)CC4)CC3)c[nH]c12` (configuration not stated), the Inhibition with Plasmodium falciparum [1] came to 99%; in the assay with Plasmodium falciparum [2] it was 84%; with HepG2 it was 21%.
